Only some compounds are listed: those with a hit (about 3.8% of all), similar ones and a draw of the others.
tim23-1 inh – inhibits growth of tim23-1 mutant yeast; S. cerevisiae tim23-1 growth, BacTiter-Glo luminescence, 24 h; inhibition, % at 20 µM; AID 463212; 330,000 compounds, 1.3% hits;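 active means growth inhibition of the mutant yeast at or above 50%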;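 further: temperature-sensitive mutant grown at 25 °C; plate controls were DMSO-treated mutant yeast for no effect and medium wells lacking yeast for full effect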
NLRP3 yeast inh – blocks the NALP3 inflammasome reconstituted in yeast; Yeast reconstituted NLRP3/ASC/caspase-1, beta-gal luminescence, 24 h; inhibition, % at 10 µM; 330,000 compounds, 0.39% hits;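 active means inhibition of 50% or more; inactive means inhibition below 50%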;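 further: plate controls were induced DMSO wells for no effect and uninduced yeast grown without galactose for full effect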
Yeast superoxide – yeast age-related superoxide inhibition as caloric restriction mimetic; S. cerevisiae aged cells, superoxide DHE fluorescence; active compounds read low; superoxide response (% of plate mean), % at 10 µM; 330,000 compounds, 0.18% hits; AID 2690;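 active means superoxide response under a set limit, about three screen SD below normal, cut at about 65% in these data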;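 further: yeast aged for seven days with compound at 30 °C before DHE staining; 100% = average MFI of all compound-treated wells on the plate with controls excluded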
tim10-1 inh – inhibits growth of tim10-1 mutant yeast. S. cerevisiae tim10-1 ts strain growth, BacTiter-Glo, 24 h. inhibition, % at 20 µM. 330,000 compounds, 2.2% hits. AID 463190;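 active means inhibition of at least 40%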;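 further: mutant grown at 25 °C; 0% = DMSO wells with yeast and 100% = wells holding no yeast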
TIM10 inh – TIM10 yeast growth inhibition. S. cerevisiae TIM10 strain growth, BacTiter-Glo luminescence, 24 h. inhibition, % at 10 µM. AID 463195. 330,000 compounds, 1.4% hits;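 active means inhibition of 40% or more at the single tested concentration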;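 further: wild-type TIM10 isogenic control strain grown at permissive 25 °C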
NALP3 confirm – confirmation of NALP3 inhibitors in yeast; shares compounds with NLRP3 yeast inh; yeast expressing human NALP3, luminescence; inhibition, % at 10 µM; 1,300 compounds, 81% hits; AID 435006; in the data active means inhibition above about 48%
Casp1-ASC yeast – counter-screen for NALP3 inhibitors: yeast caspase-1-ASC | AID 488784 | 1,000 compounds, 66% hits | shares compounds with NLRP3 yeast inh | inhibition, % at 10 µM | yeast expressing Caspase-1-ASC, luminescence counter screen
NALP3 yeast rt – yeast NALP3 inhibition, confirmed on retest | AID 488794 | inhibition, % at 10 µM | 1,000 compounds, 53% hits | shares compounds with NLRP3 yeast inh | yeast expressing human NALP3, luminescence read-out
* hit, by the source's call; i = inactive; · = no result given. Unless noted, no stated cut-off is given here; in the data, active means inhibition above about 50%; inactive means the rest.

SMILES	tim23-1 inh	NLRP3 yeast inh	Yeast superoxide	tim10-1 inh	TIM10 inh	NALP3 confirm	Casp1-ASC yeast	NALP3 yeast rt
O=C(O)/C=C1\NC(=O)c2ccccc21	16	15	94	17	6	·	·	·
O=C(Cc1cccc(Cl)c1)Nc1ccc(Br)cc1	22	54*	77	1	6	39	57*	48
O=C(CSc1nnc(NC(=O)c2c(F)cccc2F)s1)NCc1ccc(F)cc1	-1	13	109	-8	-7	·	·	·
Cc1[nH]c(=O)c(S(=O)(=O)c2ccccc2)c(C)c1Cl	-9	0	88	-2	-17	·	·	·
Cc1cc(SCC(=O)Nc2cccnc2Cl)nc2ccccc12	15	-8	103	-6	-2	·	·	·
Cn1c(-c2ccccc2)n[nH]c1=S	5	11	98	-1	7	·	·	·
COc1ccc(S(=O)(=O)N2CCN(c3nc(C)cc(C)n3)CC2)cc1	34	53*	91	33	5	65*	63*	58*
COc1cc(CNCCO)ccc1OCCc1ccccc1	6	19	96	2	4	·	·	·
COc1ccc(Oc2ccc(C(F)(F)F)cc2N)cc1	12	19	101	10	15	·	·	·
CCn1c(SCC(=O)OC2CCCCC2)nc2ccccc2c1=O	2	51*	93	-12	-11	71*	50*	49
Cc1ccc(-c2nc3ccccc3[nH]2)cc1NC(=O)c1ccc2c(c1)OCO2	-10	60*	102	-25	-25	59*	56*	59*
c1ccc(C2Nc3ccccc3-c3nc4ccccc4n32)nc1 (stereo unspecified)	18	17	89	17	11	·	·	·
CCCCOc1ccc(C2/C(=C(\O)c3ccc4c(c3)OCCO4)C(=O)C(=O)N2CCCN2CCOCC2)cc1 (stereo unspecified)	7	60*	85	5	11	55*	68*	54*
Cc1ccc(N2C(=O)CCC2=O)c(C)c1	10	1	97	6	9	·	·	·
CCc1cccc(NC(=O)c2cnn(-c3ccccc3)c2C)c1	35	59*	98	-14	-49	67*	57*	67*
COC(=O)c1sc2nc3c(cc2c1N)CCCC3	34	51*	89	3	12	66*	64*	58*
O=C(Nc1ccc(S(=O)(=O)N2CCCC2)cc1)c1cccnc1Cl	-28	4	109	-11	-14	·	·	·
O=C1/C(=C/c2cccnc2)SC(=S)N1c1ccc(O)cc1	-10	87*	93	6	-2	89*	90*	74*
C=CCc1c(C)nc(C)nc1N/N=C/c1ccccc1O	38	55*	122	13	35	57*	38	55*
O=C(Cc1ccccc1)Nc1nc(-c2cccs2)cs1	34	22	102	36	25	·	·	·
CCCNc1c(NS(=O)(=O)c2cccs2)c(=O)oc2ccccc12	-5	3	97	-10	9	·	·	·
CCOc1ccc(C(=O)Nc2cc(-c3nc4ccccc4[nH]3)ccc2Cl)cc1[N+](=O)[O-]	13	78*	106	27	12	6	·	·
Cc1ccc(C)c(NC(=S)NCCSc2ccc(Cl)cc2)c1	17	23	91	26	19	·	·	·
Cc1n[nH]c(C)c1Sc1ccccc1[N+](=O)[O-]	-7	4	97	6	6	·	·	·
COc1ccc(Cl)cc1N(CC(=O)NCCSc1ccccn1)S(=O)(=O)c1ccccc1	25	19	94	29	20	·	·	·
SMILES	tim23-1 inh	NLRP3 yeast inh	Yeast superoxide	tim10-1 inh	TIM10 inh	NALP3 confirm	Casp1-ASC yeast	NALP3 yeast rt
O=C(CNC(=O)c1ccccc1Br)N/N=C\c1cc([N+](=O)[O-])cc(Br)c1O	13	51*	118	15	2	37	23	35
CC(=O)NC(CC(=O)NNC(=O)c1cccs1)c1ccccc1 (stereo unspecified)	21	14	100	2	8	·	·	·
Cc1ccc(NC(=O)[C@@H]2CCCN2S(=O)(=O)c2ccc(Cl)cc2)cc1	26	25	88	-9	-9	·	·	·
Cc1cnc(SCc2cnc(C)nc2N)nc1	2	-5	99	22	24	·	·	·
CC(=O)Nc1ccc(S(=O)(=O)N2CCCCC2c2cccnc2)cc1 (stereo unspecified)	-4	0	91	11	-6	·	·	·
CCCNc1nc(C)cc(-c2cc(C(=O)NC3CCCC3)on2)n1	19	63*	104	-11	-4	81*	51*	34
O=C(Nc1ccc(N2CCCCC2)cc1)C(Cl)c1ccccc1 (stereo unspecified)	18	50*	118	21	19	56*	44	34
CCCN1CCN(C(=O)C2CCCN(c3ncnc4c3nc3n4CCCCC3)C2)CC1 (stereo unspecified)	-11	4	104	-4	-1	·	·	·
Cc1cccc(C(=O)Nc2scc(-c3ccc(Br)cc3)c2C(=O)O)c1	43	61*	99	12	4	61*	13	26
Nc1c2c(=O)oc(-c3ccccc3)cc2nn1-c1ccccc1	36	51*	115	14	24	68*	54*	25
O=C(CN1CCN(S(=O)(=O)/C=C/c2ccccc2)CC1)Nc1ccccc1N1CCOCC1	-25	-7	98	-29	2	·	·	·
COc1ccc(Nc2nc(OC)nc(OC)n2)cc1	15	19	105	14	-4	·	·	·
CCN(C(=O)COc1ncnc2sccc12)c1ccccc1	4	4	102	3	6	·	·	·
Clc1ccc(-c2nnnn2-c2ccc(Cl)cc2)cc1	27	-8	119	25	34	·	·	·
O=C(NC(=S)NNC(=O)c1ccccc1O)c1ccc(F)cc1	42	50*	78	-6	27	67*	47	52*
O=C(Nc1ccccc1)c1ccc(S(=O)(=O)N2CCCCC2)cc1	27	52*	111	28	31	63*	41	37
O=C(/C=C/c1ccccc1)c1c[nH]c2ccccc12	16	50*	98	-60	-24	63*	·	·
O=C(CN1CCN(S(=O)(=O)c2ccc3ccccc3c2)CC1)Nc1ccc(N2CCOCC2)cc1	18	9	114	33	13	·	·	·
CCN(CC(=O)Nc1ccc(OC)cc1)CC(=O)N1CC(=O)Nc2ccccc21	9	14	90	-10	-3	·	·	·
CCOC(=O)c1sc(=S)n(-c2cc(OC)ccc2OC)c1N	17	97*	140	-1	2	96*	71*	57*
Cc1nn(C)c(C(=O)NNC(=S)NC2CCCCC2)c1Br	-8	16	93	6	-3	·	·	·
CCc1ccc2oc(-c3ccc(OC)cc3)cc(=Nc3c(C)n(C)n(-c4ccccc4)c3=O)c2c1	36	53*	112	-9	11	42	54*	43
COc1ccc(C(=O)NNC(=S)NC(=O)c2ccc(F)cc2)cc1Br	30	62*	193	4	32	71*	60*	60*
CN(C)c1ncnc2sc(-c3ccccc3)cc12	45	65*	66	-18	14	75*	44	37
Fc1ccc(-c2nnn(Cc3nc4ccccc4s3)n2)cc1	21	54*	92	29	7	65*	46	42

Screening data: PubChem BioAssay, several laboratories
